Laboratory results as given in PubChem BioAssay AID2366 (The Scripps Research Institute Molecular Screening Center, 2010).

assay: endogenous PME-1 and serine hydrolase inhibition – cell lysate, mouse brain cytosol, FP-rhodamine, gel ABPP, selectivity assay for PME-1 inhibitor project, dose response (AID 2366); details: gel-based ABPP;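 active means compounds picked for the later follow-up tests because of their potency and selectivity; inactive means compounds skipped in follow-up as weaker or less selective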

IC50, inactive:
CC(C)(C)S(=O)(=O)/C(C#N)=C/c1cccn1S(=O)(=O)c1ccccc1 > 50 µM, CS(=O)(=O)/C(C#N)=C/c1cccn1S(=O)(=O)c1ccccc1 > 50 µM, N#C/C(=C\c1cccn1S(=O)(=O)c1cccc([N+](=O)[O-])c1)S(=O)(=O)c1ccc(F)cc1 > 50 µM, N#C/C(=C\c1cccn1S(=O)(=O)c1cccc(C#N)c1)S(=O)(=O)c1ccc(F)cc1 > 50 µM, CS(=O)(=O)/C(C#N)=C/c1cccn1S(=O)(=O)c1ccc([N+](=O)[O-])cc1 > 50 µM
